# Assay results: ChEMBL document CHEMBL1961873, “Compounds: GSK PKIS; Assays: Nanosyn kinase panel” (2012)
# How the values were obtained:
# [1] = target: T1, Ephrin type-B receptor 2 (Homo sapiens) (UniProt P29323); settings: at 1 µM
# T1 sequence (whole entry): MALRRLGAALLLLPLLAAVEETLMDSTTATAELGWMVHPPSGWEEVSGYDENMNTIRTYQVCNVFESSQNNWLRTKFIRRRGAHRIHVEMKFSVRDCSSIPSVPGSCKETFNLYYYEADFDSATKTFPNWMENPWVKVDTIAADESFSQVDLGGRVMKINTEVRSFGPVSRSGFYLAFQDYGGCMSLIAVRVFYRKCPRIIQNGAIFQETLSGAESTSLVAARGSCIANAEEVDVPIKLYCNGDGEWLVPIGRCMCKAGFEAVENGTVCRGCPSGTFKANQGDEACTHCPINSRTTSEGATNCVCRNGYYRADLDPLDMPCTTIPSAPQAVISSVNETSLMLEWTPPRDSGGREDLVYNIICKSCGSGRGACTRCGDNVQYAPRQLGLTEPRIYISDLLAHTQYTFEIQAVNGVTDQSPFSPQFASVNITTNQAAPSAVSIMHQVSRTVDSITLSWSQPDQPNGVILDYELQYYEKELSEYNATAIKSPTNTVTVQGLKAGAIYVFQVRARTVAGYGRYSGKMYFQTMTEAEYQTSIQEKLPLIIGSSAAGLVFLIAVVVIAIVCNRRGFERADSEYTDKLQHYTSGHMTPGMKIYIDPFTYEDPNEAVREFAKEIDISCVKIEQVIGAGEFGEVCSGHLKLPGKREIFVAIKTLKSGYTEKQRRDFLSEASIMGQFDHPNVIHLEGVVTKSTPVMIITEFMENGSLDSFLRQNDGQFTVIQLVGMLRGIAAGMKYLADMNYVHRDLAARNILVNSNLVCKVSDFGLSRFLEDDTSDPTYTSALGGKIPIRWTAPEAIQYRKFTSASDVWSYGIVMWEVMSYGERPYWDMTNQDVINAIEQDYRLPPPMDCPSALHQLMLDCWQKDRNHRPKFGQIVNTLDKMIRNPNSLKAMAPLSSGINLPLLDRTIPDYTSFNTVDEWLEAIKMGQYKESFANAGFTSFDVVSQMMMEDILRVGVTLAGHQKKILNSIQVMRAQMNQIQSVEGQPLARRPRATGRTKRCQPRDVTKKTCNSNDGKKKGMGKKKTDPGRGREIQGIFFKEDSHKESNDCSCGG
# [2] = target: T2, Ephrin type-B receptor 3 (Homo sapiens) (UniProt P54753); settings: at 0.1 µM
# T2 sequence (whole entry): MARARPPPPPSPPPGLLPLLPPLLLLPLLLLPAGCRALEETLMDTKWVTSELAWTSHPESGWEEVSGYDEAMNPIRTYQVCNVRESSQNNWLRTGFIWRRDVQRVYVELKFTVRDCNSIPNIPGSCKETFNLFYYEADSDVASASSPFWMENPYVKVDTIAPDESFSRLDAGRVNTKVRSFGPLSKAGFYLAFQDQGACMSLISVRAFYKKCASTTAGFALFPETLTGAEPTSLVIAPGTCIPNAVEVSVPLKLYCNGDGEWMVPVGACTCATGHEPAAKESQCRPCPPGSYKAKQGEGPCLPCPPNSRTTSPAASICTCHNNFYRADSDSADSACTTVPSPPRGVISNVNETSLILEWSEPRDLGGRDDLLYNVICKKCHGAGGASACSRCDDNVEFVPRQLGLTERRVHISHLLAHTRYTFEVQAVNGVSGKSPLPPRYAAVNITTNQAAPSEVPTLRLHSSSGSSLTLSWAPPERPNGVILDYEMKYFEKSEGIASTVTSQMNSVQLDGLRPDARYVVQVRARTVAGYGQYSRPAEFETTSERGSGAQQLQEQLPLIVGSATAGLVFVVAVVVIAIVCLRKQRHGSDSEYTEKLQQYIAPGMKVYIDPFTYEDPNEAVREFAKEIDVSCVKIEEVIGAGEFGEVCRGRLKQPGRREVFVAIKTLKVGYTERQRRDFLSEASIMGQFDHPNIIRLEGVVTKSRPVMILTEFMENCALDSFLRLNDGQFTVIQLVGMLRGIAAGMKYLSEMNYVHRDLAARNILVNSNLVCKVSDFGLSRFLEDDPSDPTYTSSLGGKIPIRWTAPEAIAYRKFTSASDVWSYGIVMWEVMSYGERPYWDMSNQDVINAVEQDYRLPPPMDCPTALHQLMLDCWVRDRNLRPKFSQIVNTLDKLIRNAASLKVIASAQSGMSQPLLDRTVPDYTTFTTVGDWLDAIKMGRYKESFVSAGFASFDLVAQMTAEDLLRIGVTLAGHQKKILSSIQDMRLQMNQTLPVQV
# [3] = target: T2, Ephrin type-B receptor 3 (Homo sapiens); settings: at 1 µM
# [4] = target: T3, Ephrin type-B receptor 4 (Homo sapiens) (UniProt P54760); settings: at 0.1 µM
# T3 sequence (whole entry): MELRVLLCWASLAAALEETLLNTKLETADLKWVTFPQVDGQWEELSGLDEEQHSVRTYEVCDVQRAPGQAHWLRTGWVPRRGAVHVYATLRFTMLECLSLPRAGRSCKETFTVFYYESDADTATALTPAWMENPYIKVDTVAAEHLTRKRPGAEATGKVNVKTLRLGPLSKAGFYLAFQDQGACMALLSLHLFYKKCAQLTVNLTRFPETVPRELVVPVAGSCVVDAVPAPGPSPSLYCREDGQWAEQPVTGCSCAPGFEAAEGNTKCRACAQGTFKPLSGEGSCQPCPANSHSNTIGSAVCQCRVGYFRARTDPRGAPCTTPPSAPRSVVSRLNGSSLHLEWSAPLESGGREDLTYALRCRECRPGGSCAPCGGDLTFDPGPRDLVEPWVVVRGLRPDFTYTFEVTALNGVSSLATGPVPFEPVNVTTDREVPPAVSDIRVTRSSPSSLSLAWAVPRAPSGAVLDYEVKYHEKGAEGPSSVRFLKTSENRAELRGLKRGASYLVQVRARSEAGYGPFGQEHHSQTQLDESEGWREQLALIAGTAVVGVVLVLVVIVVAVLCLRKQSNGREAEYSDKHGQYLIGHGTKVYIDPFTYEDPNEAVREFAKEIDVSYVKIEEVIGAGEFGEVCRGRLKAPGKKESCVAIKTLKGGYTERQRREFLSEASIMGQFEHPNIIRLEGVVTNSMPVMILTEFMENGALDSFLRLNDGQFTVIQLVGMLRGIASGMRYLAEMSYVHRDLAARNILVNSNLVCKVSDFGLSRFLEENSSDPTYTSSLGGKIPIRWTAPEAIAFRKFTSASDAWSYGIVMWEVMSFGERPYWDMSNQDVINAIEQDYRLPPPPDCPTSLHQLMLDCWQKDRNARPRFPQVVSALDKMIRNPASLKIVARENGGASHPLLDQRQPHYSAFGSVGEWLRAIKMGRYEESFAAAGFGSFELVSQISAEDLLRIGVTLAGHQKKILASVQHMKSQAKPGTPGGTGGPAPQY
# [5] = target: T3, Ephrin type-B receptor 4 (Homo sapiens); settings: at 1 µM
# [6] = target: Receptor tyrosine-protein kinase erbB-2 (Homo sapiens) (UniProt P04626); settings: at 0.1 µM
# [7] = target: Receptor tyrosine-protein kinase erbB-2 (Homo sapiens) (UniProt P04626); settings: at 1 µM
# [8] = target: Receptor tyrosine-protein kinase erbB-4 (Homo sapiens) (UniProt Q15303); settings: at 0.1 µM
# Chain of Receptor tyrosine-protein kinase erbB-4 (Homo sapiens) (Q15303 whole entry): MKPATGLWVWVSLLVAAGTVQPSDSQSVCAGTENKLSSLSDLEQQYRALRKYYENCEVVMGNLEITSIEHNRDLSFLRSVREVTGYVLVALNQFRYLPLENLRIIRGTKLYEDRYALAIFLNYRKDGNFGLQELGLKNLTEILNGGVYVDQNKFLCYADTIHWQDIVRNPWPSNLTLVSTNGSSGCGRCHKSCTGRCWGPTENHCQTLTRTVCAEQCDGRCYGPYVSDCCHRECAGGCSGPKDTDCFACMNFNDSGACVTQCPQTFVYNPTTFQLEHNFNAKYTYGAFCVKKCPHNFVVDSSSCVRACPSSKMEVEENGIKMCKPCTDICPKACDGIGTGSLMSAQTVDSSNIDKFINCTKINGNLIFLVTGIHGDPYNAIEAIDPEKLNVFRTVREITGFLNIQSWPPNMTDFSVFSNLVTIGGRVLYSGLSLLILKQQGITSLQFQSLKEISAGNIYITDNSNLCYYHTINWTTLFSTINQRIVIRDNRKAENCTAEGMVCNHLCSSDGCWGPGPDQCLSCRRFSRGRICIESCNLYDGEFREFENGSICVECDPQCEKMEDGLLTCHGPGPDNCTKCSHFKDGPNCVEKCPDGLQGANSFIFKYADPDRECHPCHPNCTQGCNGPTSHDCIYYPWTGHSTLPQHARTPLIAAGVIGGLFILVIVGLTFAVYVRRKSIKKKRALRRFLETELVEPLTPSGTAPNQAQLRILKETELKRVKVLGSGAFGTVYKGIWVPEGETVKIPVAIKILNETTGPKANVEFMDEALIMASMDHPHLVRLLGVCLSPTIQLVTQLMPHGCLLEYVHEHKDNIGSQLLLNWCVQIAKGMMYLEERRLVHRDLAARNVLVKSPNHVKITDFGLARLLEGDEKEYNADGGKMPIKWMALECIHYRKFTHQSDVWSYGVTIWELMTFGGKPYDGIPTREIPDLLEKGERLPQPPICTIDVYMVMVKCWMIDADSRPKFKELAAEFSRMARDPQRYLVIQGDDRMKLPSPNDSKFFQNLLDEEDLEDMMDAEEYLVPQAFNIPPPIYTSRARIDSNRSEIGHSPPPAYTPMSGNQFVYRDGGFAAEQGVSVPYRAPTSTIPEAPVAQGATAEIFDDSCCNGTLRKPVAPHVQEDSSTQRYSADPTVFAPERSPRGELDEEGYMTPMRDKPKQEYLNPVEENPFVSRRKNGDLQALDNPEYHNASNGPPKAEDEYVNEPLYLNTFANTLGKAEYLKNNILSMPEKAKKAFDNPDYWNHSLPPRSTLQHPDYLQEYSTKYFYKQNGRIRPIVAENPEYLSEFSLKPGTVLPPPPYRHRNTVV
# [9] = target: Receptor tyrosine-protein kinase erbB-4 (Homo sapiens) (UniProt Q15303); settings: at 1 µM
# [10] = target: Tyrosine-protein kinase Fer (Homo sapiens) (UniProt P16591); settings: at 0.1 µM
# Chain of Tyrosine-protein kinase Fer (Homo sapiens) (P16591 whole entry, looked up): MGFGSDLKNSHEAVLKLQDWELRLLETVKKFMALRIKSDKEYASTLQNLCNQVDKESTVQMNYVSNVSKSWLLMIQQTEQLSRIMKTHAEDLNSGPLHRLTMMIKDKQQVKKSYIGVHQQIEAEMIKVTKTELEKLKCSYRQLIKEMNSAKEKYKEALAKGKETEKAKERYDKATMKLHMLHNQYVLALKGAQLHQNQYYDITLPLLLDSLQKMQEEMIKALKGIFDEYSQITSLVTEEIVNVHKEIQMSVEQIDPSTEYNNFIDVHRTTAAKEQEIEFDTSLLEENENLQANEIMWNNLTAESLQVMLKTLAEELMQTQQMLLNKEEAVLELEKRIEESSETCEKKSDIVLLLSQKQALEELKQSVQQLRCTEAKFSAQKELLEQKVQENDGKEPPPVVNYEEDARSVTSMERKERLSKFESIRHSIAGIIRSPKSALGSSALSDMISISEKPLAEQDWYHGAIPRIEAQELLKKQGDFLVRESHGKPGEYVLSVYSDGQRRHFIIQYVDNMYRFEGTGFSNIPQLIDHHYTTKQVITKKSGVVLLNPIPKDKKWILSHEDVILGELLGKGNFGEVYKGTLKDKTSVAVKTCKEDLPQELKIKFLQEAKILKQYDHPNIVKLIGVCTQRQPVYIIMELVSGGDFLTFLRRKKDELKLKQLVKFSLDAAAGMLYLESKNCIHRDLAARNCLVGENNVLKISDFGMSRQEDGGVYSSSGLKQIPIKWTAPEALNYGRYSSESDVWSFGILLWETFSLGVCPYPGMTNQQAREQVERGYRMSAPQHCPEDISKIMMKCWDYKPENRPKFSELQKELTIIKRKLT
# [11] = target: Tyrosine-protein kinase Fer (Homo sapiens) (UniProt P16591); settings: at 1 µM
# [12] = target: Tyrosine-protein kinase Fes/Fps (Homo sapiens) (UniProt P07332); settings: at 0.1 µM
# [13] = target: Tyrosine-protein kinase Fes/Fps (Homo sapiens) (UniProt P07332); settings: at 1 µM
# [14] = target: Fibroblast growth factor receptor 1 (Homo sapiens) (UniProt P11362); settings: at 0.1 µM
# Chain of Fibroblast growth factor receptor 1 (Homo sapiens) (P11362 22-822 limits assumed): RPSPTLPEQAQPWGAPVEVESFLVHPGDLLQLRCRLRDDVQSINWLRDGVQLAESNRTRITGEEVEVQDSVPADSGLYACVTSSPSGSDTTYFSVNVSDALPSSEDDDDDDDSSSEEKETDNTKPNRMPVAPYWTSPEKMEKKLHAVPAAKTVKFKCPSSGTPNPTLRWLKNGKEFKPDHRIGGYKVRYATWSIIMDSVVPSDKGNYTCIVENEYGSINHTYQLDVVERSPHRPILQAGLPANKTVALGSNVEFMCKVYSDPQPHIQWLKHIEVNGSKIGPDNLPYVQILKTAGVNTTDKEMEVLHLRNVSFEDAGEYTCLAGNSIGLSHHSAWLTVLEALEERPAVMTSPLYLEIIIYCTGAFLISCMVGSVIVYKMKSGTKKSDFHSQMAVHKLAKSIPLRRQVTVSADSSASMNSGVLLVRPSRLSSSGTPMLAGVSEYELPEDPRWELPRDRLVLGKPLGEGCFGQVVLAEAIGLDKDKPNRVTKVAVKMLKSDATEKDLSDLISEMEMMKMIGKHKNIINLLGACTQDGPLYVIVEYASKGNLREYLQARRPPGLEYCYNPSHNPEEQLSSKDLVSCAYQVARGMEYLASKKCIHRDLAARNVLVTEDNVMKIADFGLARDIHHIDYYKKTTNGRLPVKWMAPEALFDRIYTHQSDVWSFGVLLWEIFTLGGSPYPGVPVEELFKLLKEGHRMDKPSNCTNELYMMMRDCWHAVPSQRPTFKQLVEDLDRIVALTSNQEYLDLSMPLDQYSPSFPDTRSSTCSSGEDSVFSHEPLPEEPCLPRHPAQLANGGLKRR
# [15] = target: Fibroblast growth factor receptor 1 (Homo sapiens) (UniProt P11362); settings: at 1 µM
# [16] = target: Fibroblast growth factor receptor 2 (Homo sapiens) (UniProt P21802); settings: at 0.1 µM
# Chain of Fibroblast growth factor receptor 2 (Homo sapiens) (P21802 22-821 limits assumed): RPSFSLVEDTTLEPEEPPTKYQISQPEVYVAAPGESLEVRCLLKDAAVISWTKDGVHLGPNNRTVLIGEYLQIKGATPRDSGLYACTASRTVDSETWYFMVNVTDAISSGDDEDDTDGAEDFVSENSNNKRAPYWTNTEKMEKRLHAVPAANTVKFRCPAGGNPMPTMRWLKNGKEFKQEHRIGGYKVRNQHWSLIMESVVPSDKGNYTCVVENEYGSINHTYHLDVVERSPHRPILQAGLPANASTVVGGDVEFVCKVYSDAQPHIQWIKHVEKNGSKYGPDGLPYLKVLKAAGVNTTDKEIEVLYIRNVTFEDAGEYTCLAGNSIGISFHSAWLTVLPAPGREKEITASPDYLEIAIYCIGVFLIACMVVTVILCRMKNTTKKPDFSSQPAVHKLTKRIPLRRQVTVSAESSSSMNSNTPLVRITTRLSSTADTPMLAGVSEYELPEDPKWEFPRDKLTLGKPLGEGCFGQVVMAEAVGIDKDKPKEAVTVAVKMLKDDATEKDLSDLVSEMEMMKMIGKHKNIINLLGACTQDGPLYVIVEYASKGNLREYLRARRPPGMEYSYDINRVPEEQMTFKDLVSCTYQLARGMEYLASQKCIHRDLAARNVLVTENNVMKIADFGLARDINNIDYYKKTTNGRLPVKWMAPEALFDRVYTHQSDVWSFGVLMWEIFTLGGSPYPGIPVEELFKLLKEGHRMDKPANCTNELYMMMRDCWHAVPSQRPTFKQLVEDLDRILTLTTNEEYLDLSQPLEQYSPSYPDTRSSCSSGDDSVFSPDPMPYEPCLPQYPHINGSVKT
# [17] = target: Fibroblast growth factor receptor 2 (Homo sapiens) (UniProt P21802); settings: at 1 µM
# [18] = target: Fibroblast growth factor receptor 3 (Homo sapiens) (UniProt P22607); settings: at 0.1 µM
# Chain of Fibroblast growth factor receptor 3 (Homo sapiens) (P22607 23-806 limits assumed): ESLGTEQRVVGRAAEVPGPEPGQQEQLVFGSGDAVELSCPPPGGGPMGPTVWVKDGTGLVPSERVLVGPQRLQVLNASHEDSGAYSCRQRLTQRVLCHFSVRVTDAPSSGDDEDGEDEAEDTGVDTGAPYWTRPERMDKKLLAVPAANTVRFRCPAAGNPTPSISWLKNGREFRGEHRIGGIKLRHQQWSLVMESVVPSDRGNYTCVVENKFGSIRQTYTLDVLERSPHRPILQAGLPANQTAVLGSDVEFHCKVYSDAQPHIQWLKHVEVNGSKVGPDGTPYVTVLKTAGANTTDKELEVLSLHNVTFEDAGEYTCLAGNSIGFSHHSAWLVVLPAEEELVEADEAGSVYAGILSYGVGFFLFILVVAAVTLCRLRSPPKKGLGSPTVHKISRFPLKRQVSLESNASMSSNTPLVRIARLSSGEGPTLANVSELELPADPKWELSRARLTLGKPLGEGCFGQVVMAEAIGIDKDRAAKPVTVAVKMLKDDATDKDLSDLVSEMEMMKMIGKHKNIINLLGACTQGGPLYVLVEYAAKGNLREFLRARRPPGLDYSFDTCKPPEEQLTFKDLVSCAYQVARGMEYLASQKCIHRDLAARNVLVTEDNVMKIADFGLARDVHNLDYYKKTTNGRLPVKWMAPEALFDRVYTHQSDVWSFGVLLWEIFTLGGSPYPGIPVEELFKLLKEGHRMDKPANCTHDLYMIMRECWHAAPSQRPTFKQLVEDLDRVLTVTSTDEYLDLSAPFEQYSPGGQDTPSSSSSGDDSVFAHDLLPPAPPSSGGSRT
# [19] = target: Fibroblast growth factor receptor 3 (Homo sapiens) (UniProt P22607); settings: at 1 µM
# [20] = target: Fibroblast growth factor receptor 4 (Homo sapiens) (UniProt P22455); settings: at 0.1 µM;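 also: values are mean percent inhibition of FGFR4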
SMILES,inhibition [1] [%],inhibition [2] [%],inhibition [3] [%],inhibition [4] [%],inhibition [5] [%],inhibition [6] [%],inhibition [7] [%],inhibition [8] [%],inhibition [9] [%],inhibition [10] [%],inhibition [11] [%],inhibition [12] [%],inhibition [13] [%],inhibition [14] [%],inhibition [15] [%],inhibition [16] [%],inhibition [17] [%],inhibition [18] [%],inhibition [19] [%],inhibition [20] [%]
Nc1ncnc2occ(-c3ccc(NC(=O)Nc4cc(C(F)(F)F)cc(C(F)(F)F)c4)cc3)c12,68.2,6.66,27.9,9.24,41.4,-1.28,-3.43,9.75,5.89,1.71,22,1.31,4.84,9.08,43.7,23.3,68.8,10.8,52.8,3.02
CS(=O)(=O)CCNCc1ccc(-c2ccc3ncnc(Nc4ccc(OCc5cccc(F)c5)c(C(F)(F)F)c4)c3c2)o1,4.49,6.25,3.96,2.87,0.47,3.41,7.46,8.49,16.9,4.27,1.93,2.48,2.85,-1.13,2.33,3.18,4.51,4.79,3.38,–
CS(=O)(=O)CCNCc1ccc(-c2ccc3ncnc(Nc4ccc(OCc5ccccc5)c(Cl)c4)c3c2)o1,11.5,-0.46,2.9,1.93,2.4,21.5,69.5,59.8,88.1,4.02,10.4,0.53,0.08,0.78,3.71,0.57,5.46,2.05,4.98,-0.26
CC1=C(C(=O)Nc2ccc3[nH]ncc3c2)C(c2ccc(F)cc2)NC(=O)N1 (configuration not stated),5.02,3.4,1.2,-1.65,0.92,-0.29,-0.74,4.16,5.19,0.09,2.17,0.59,0.3,-0.9,6.58,3.51,18.4,4.3,14.7,1.22
Fc1cccc(COc2ccc(Nc3ncnc4cc(-c5ccc[nH]5)sc34)cc2Cl)c1,6.05,0.75,-2.49,-1.44,-2.14,0.71,15.2,36.5,68.5,1.94,2.81,1.96,1.5,-1.92,4.48,-1.83,0.05,-1,–,–
COc1ccc(-c2nn3ncccc3c2-c2ccnc(Nc3ccc(Cl)c(C(F)(F)F)c3)n2)cc1,10,3.56,4.88,3.3,-0.34,3.66,7.66,16,51.5,1.3,3.06,0.66,1.82,1.96,-2.37,1.72,2.97,2.57,4.12,0.28
Cn1cc(C=C2C(=O)Nc3cccnc32)c2ccccc21,12,4.59,-0.71,0.9,5.16,0.95,3.11,9.66,9.14,0.48,20.8,1.69,2.19,6.57,17.3,9.78,42.2,11.2,47.8,2.46
